Our source for the composite z-score and z-score values is PubChem BioAssay.

Active and inactive are the calls of the source.

A short description of test [1]: small molecules captured by biotinylated probe aFSTL3 – biochemical, small-molecule microarray, fluorescence 635/667, stem cell growth factor project, primary screen (AID 1064).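 Also: measures binding of the biotinylated anti-FSTL3 antibody to printed compounds.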 As to conditions: higher = more signal.
The nature of test [2]: binders from COS7 lysate, DM2A8 probe, primary screen, torsin A project, cell lysate, small-molecule microarray, fluorescence 635/667 (AID 1065). The note with it: higher = more signal, COS7 lysate expressing mutant human TOR1A.
Test [3] can be described thus: small molecules captured by biotinylated probe aFGF2 – biochemical, small-molecule microarray, fluorescence 635/667, stem cell growth factor project, primary screen (AID 1067).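 Also: measures binding of biotinylated aFGF2 protein to printed compounds on slides; z-score merges feature fluorescence and signal-to-noise across triplicate slides.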 The note with it: higher = more signal.
Test [4] is described as follows: small molecules captured by biotinylated probe aFGF10 – biochemical, small-molecule microarray, fluorescence 635/667, stem cell growth factor project, primary screen (AID 1071).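 Also: score merges 667 nm spot intensity and signal to noise from triplicate slides.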 The note with it: higher = more signal.
Test [5] has as its target Neurogenic locus notch homolog protein 2 (Homo sapiens) (UniProt Q04721). Nature of the test: small molecules binding Notch2 protein – biochemical, small-molecule microarray, 635 nm fluorescence, stem cell growth factors, primary screen (AID 1073). The note with it: higher = more signal.
The target in test [6] is Pro-neuregulin-1, membrane-bound isoform (Homo sapiens) (UniProt Q02297). Nature of the test: small molecules binding neuregulin-1 protein – biochemical, small-molecule microarray, fluorescence 635/667, psychiatric disease protein project, primary screen (AID 1075).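 Also: score combines 667 nm spot fluorescence with signal to noise.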 The note with it: NRG1 binding, 635 nm fluorescence, higher = more signal.
In test [7] the test system is Neuregulin-1 EGF-like domain. Nature of the test: small molecules binding NRG1 EGF domain – biochemical, small-molecule microarray, 635 nm fluorescence, primary screen (AID 1081).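 Also: binding of the protein to compounds printed on small-molecule microarray slides.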 The note with it: higher = more signal.
The nature of test [8]: FRG1 expression reporter modulators in myotubes – cell-based, C2C12 myotubes, firefly/Renilla luciferase, luminescence, FRG1 inhibition for FSHD, primary screen (AID 1084). As to conditions: FRG1 promoter luciferase, higher = more signal, called active from +8 up or from −8 down.
The nature of test [9]: small molecules captured by biotinylated probe aFST – biochemical, small-molecule microarray, fluorescence 635/667, stem cell growth factor project, primary screen (AID 1086).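 Also: score merges 667 nm fluorescence with signal-to-noise of each printed compound spot.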 The note with it: higher = more signal.
A short description of test [10]: binders of probe aHhip on microarray, primary screen, stem cell growth factor project, biochemical, small-molecule microarray, fluorescence 635/667 (AID 1087).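 Also: score merges spot fluorescence at 667nm with spot signal to noise ratio.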 The note with it: higher = more signal.
Test [11] concerns PRMT1 (protein arginine N-methyltransferase 1). Nature of the test: small molecules binding arginine methyltransferase PRMT1 – biochemical, small-molecule microarray, 635 nm fluorescence, primary screen (AID 1088).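 Also: binding of Prmt1 protein to compounds spotted on small-molecule microarray slides.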 The note with it: higher = more signal.
Test [12] is described as follows: growth effects on S. cerevisiae YJM789 – YJM789 clinical isolate, OD600, 24 h, basal, primary screen (AID 1089).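 Also: growth of clinical yeast isolate S. cerevisiae YJM 789 seeded 1000 cells per well; test concentration not given here.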 The note with it: higher = more signal, called active from +8 up or from −8 down.
A short description of test [13]: S. pombe growth modifiers, basal conditions – strain 972, OD600, 24 h, no modulator, primary screen (AID 1090).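 Also: basal condition with compound alone and no growth modifier present; test concentration not given here.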 As to conditions: S. pombe 972 growth, higher = more signal, called active from +8 up or from −8 down.
Test [14] can be described thus: budding yeast growth modifiers under rapamycin – strain BY4716, OD600, 96 h, primary screen (AID 1091). Also: test concentration not given here. As to conditions: S. cerevisiae BY4716 + rapamycin, higher = more signal, called active from +8 up or from −8 down.
Test [15] addresses Torsin-1A-interacting protein 2 (Homo sapiens) (UniProt Q8NFQ8). Nature of the test: small molecules binding lysate-expressed LULL1 – cell lysate, human LULL1 lysate, 635/667 nm fluorescence, primary screen (AID 1092).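 Also: probe is lysate of COS7 cells overexpressing human LULL1; score merges per-feature 667 nm fluorescence with signal-to-noise.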 The note with it: small-molecule microarray, hLULL1 lysate binding, 635 nm fluorescence; higher = more signal.
Test [16] is described as follows: optical density change of DRC41 E. coli – strain DRC41, OD650, 24 h, E. coli filamentation project, primary screen (AID 1093).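 Also: MC1000 strain lacking acrAB efflux and sulA so SOS filamentation is blocked; test concentration not given here.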 As to conditions: E. coli DRC41 growth, higher = more signal, called active from +8 up or from −8 down.
The nature of test [17]: probe aLefty2 binding to arrayed compounds – biochemical, biotinylated probe, 635/667 nm fluorescence, primary screen (AID 1094).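 Also: score merges spot fluorescence near 667 nm with spot signal-to-noise ratio.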 As to conditions: small-molecule microarray, higher = more signal.
Test [18] deals with Noggin (protein binding on small-molecule microarray). Nature of the test: small molecules binding Noggin protein – biochemical, 635/667 nm fluorescence, primary screen (AID 1095).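 Also: score merges 667 nm feature fluorescence with signal to noise over triplicate slides.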 As to conditions: 635 nm fluorescence, higher = more signal.
Test [19] has as its target Neurogenic locus notch homolog protein 3 (Homo sapiens) (UniProt Q9UM47). Nature of the test: small molecules binding NOTCH3 protein – biochemical, 635/667 nm fluorescence, primary screen (AID 1096). The note with it: small-molecule microarray, 635 nm fluorescence, higher = more signal.
The nature of test [20]: probe aEGFR binding to arrayed compounds – biochemical, biotinylated probe, 635/667 nm fluorescence, primary screen (AID 1097).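 Also: probe is a biotinylated anti-EGFR antibody binding compounds printed on slides; score combines fluorescence near 667 nm and signal to noise of each spot.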 The note with it: small-molecule microarray, higher = more signal.

Chain of Neurogenic locus notch homolog protein 3 (Homo sapiens) (Q9UM47 whole entry, looked up): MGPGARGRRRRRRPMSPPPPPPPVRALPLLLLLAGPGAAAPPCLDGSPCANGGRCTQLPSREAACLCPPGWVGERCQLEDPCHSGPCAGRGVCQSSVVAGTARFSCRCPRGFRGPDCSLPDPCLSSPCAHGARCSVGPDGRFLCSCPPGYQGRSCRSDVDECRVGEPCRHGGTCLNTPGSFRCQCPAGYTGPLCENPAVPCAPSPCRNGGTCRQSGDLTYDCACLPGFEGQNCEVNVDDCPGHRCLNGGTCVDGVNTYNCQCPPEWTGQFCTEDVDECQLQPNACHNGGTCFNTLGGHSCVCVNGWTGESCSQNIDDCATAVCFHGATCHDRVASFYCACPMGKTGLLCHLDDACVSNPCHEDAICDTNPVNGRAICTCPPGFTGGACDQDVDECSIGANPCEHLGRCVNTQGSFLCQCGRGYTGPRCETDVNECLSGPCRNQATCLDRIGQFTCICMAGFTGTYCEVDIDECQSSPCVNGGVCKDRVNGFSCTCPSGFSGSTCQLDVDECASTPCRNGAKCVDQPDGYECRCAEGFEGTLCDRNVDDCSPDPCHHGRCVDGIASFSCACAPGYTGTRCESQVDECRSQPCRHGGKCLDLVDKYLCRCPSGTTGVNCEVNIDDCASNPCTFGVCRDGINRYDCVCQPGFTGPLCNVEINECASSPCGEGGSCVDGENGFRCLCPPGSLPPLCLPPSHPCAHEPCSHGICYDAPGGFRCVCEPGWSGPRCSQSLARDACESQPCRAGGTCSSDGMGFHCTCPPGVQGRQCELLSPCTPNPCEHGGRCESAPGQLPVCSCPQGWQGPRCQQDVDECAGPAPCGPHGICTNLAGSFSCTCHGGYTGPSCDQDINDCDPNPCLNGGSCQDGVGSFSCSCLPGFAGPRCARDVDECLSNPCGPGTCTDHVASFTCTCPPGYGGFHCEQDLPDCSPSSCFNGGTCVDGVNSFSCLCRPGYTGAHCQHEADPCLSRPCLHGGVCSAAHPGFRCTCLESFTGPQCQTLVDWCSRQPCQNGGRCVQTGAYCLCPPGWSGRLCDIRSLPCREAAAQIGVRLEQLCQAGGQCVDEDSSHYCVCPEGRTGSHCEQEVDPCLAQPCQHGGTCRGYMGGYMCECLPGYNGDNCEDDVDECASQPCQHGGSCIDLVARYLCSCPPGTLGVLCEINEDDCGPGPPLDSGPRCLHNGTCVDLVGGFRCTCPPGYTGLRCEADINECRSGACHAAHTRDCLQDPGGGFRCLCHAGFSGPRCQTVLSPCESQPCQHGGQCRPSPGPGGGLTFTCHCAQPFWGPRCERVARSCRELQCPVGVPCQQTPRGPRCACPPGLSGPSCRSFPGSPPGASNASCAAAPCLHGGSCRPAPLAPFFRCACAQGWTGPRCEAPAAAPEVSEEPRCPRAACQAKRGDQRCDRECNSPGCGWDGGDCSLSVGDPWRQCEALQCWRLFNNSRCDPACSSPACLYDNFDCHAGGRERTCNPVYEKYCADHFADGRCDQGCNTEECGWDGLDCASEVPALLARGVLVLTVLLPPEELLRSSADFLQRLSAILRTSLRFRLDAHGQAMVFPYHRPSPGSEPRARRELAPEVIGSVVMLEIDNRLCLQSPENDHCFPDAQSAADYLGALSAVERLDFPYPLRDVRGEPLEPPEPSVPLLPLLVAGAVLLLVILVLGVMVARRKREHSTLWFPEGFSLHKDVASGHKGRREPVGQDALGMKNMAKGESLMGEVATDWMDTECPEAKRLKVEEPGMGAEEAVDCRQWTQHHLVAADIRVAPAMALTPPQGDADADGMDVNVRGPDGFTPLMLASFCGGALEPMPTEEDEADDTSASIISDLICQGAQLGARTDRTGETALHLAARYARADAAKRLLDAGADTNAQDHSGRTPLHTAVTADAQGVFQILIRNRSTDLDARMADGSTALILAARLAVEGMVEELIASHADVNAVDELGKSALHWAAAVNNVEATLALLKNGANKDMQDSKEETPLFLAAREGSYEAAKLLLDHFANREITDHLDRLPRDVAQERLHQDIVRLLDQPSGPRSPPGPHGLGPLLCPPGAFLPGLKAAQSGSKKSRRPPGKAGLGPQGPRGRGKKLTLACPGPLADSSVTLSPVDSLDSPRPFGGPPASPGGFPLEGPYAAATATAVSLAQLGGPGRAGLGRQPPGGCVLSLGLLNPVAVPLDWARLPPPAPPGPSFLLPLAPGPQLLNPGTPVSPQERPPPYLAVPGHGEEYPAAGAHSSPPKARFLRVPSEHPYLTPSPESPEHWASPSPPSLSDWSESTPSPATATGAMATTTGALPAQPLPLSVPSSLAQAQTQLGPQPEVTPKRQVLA
Chain of Torsin-1A-interacting protein 2 (Homo sapiens) (Q8NFQ8 whole entry, looked up): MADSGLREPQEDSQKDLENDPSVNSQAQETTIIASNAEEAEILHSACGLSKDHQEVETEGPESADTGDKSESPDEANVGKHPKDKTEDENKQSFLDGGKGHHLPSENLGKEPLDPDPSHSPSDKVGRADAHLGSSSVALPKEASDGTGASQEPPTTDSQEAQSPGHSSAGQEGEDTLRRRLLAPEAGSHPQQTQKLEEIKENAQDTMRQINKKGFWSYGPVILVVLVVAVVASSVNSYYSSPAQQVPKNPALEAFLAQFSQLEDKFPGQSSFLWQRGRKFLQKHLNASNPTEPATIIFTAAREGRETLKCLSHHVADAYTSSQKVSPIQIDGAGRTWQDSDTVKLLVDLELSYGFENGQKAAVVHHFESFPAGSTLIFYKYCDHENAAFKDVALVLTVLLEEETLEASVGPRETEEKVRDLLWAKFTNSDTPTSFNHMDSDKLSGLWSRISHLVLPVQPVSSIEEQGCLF
Chain of Pro-neuregulin-1, membrane-bound isoform (Homo sapiens) (Q02297 whole entry, looked up, the tested form may be a part, canonical isoform): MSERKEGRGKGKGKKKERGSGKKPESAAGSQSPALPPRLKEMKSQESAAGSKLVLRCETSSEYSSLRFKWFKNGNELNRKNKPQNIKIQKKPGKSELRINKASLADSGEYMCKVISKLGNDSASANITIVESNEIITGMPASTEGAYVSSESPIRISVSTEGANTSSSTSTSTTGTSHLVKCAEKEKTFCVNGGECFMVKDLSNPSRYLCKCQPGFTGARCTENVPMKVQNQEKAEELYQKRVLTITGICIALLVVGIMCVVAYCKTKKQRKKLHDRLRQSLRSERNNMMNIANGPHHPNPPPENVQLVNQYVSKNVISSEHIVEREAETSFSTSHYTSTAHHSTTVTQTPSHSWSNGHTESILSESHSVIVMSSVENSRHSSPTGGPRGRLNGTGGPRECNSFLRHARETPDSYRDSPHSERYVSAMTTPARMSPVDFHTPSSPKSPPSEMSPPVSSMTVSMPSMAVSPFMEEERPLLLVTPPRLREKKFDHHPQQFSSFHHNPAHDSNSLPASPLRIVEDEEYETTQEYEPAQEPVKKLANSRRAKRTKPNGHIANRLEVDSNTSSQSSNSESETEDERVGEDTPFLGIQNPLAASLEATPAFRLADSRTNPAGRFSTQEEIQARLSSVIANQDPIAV

As for `C=CCC(OC(C)=O)[C@@H]1[C@@H](N(Cc2ccc(-c3cccc(C(F)(F)F)c3)o2)C(=O)c2ccc(C)cc2)c2cc(OCCCO)ccc2N1C(=O)c1ccc2ccccc2n1` (stereo not given in full), the composite z-score was 0.172 in test [1]; 0.0875 in test [2]; -0.036 in [3]; 0.515 in test [4]; 0.126 in test [5]; 0.147 in test [6]. The composite z-score is 0.118 in test [7]; 0.361 in [9]; 0.0373 in [10]; -0.0077 in test [11]; 0.42 in [15]; -0.0286 in [17]. Moreover, the composite z-score in test [18] was 0.605; in test [19] it was 0.309; in [20], -0.147. The z-score in [8] was -0.352 (inactive); in [12], -0.269 (inactive); in test [13], -0.546 (inactive); in [14] it was 0.28 (inactive); in [16] it was 1.44 (inactive).

For the molecule `O=C1O[C@@H](c2ccccc2)[C@@H](c2ccccc2)N2[C@@H](c3ccc(O)cc3)[C@]3(C(=O)Nc4ccc(C#CCCO)cc43)[C@@H](C(=O)N3CCCCCCC3)[C@H]12`, the composite z-score was 2.71 in test [1]; 1.72 in test [2]; 0.442 in test [3]; 0.888 in [4]; 0.347 in test [5]; 1.62 in [6]. Further, the composite z-score in test [7] was determined as 1.25; in test [9], 2.57; in test [10] it was 1.64; in test [11], 1.55; in [15], 3.5; in [17], 1.26. In addition, the composite z-score in test [18] came to 1.48; in [19] it was 0.939; in test [20], 0.079. Moreover, the z-score was -1.61 (inactive) in test [8]; 0.36 (inactive) in test [12]; 0.67 (inactive) in test [13]; 1.51 (inactive) in test [14]; -0.306 (inactive) in test [16].

Consider `CN(C)CCCC[C@@H]1NC(=O)[C@@H]2C[C@H](C(=O)NCCCCCN)[C@H](c3ccc(O)cc3)N2C1=O`, for which the composite z-score in test [1] is 0.591; in [2], 0.137; in test [3] it was -0.043; in [4], -0.285; in test [5], 0.235; in test [6], 2.23. The composite z-score is 0.293 in [7]; 0.0993 in test [9]; -0.0324 in [10]; 0.255 in test [11]; 2.6 in test [15]; -0.0862 in [17]. Besides, the composite z-score was -0.668 in [18], -0.0504 in test [19] and -0.075 in test [20]. For the same molecule, the z-score is -0.926 (inactive) in test [8]; 0.212 (inactive) in [12]; -0.977 (inactive) in test [13]; 0.213 (inactive) in [14]; 0.0706 (inactive) in [16].

As for `O=C1C[C@@](C(=O)O)(c2ccc([N+](=O)[O-])cc2)[C@@H](c2ccc(CO)cc2I)N1C1CCCCC1`, the composite z-score in test [1] was 0.0508; in [2] it was 0.0298; in test [3] it was -0.0256; in [4], 0.798; in [5] it was 1.11; in test [6] it was 1.39. The composite z-score was 0.94 in test [7]; 0.797 in [9]; 0.12 in test [10]; 0.222 in test [11]; 2.54 in [15]; 0.0539 in test [17]. Also, the composite z-score in [18] is 0.373; in [19] it was 1.06; in [20] it was -0.0828. The z-score in test [8] is -1.26 (inactive); in test [12] it was -1.09 (inactive); in [13] it was -6.54 (inactive); in [14] it was 0.173 (inactive); in test [16] it was 2.15 (inactive).

Regarding `CC(C)OC(=O)C1=CCC(c2cccc(Cl)c2)O1` (stereo not given), the composite z-score in [1] is -0.206; in test [2], -0.125; in [3] it was -0.0717; in test [4], -0.348; in test [5] it was -1.12; in test [6], 0.754. Further, the composite z-score in test [7] was 1.06; in test [9], -0.332; in [10], -0.409; in test [11] it was 0.559; in [15], 3.3; in test [17], -0.245. Further, the composite z-score in test [18] was -0.523; in [19], -0.129; in test [20], -0.306. Besides, the z-score in test [8] is -0.716 (inactive); in test [12], -3.2 (inactive); in test [13] it was -5.63 (inactive); in [14] it was -1.11 (inactive); in [16], 1.09 (inactive).
